Reference: PubChem BioAssay AID1850 (Southern Research Specialized Biocontainment Screening …, 2009)
Where “and” joins values, the source holds several entries; their conditions need not be identical. Equal entries are not always repeated. Out of some 310,000 compounds screened, about 1,000 (0.32%) were called active. The list is a sample of the results. Entries with a potency or affinity are not part of this list. A number with no mark means an inactive call. No rule for the calls is given here.

Assay: Inhibition of PhoP regulon, Salmonella typhi GFP reporter cells, confirmation, 4 h (AID 1850);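 also: 0% = induced wells with vehicle and 100% = uninduced wells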
Conditions: Salmonella Typhi PhoP-promoter GFP reporter, fluorescence, at 50 µM, hits give high values

| SMILES | inhibition |
| --- | --- |
| COC(=O)c1cc2oc(C)cc2n1CC(=O)N1CCCc2ccccc21 | -6.03% |
| O=C(Nc1ccn(Cc2c(F)c(F)c(F)c(F)c2F)n1)c1cccc(Cn2cc([N+](=O)[O-])cn2)c1 | -7.4% |
| CCc1cccc(C)c1NC(=O)c1cccnc1 | -4.39% |
| O=C1C(Cl)=C(NCCN2CCCCC2)C(=O)c2ccccc21 | -2.93% |
| Cc1ccc(Nc2nc(NCc3ccco3)c3ccccc3n2)cc1 | 5.88% |
| Nc1nc(Nc2ccccc2)nc(NCc2ccco2)c1[N+](=O)[O-] | 3.06% |
| O=C(OCC(=O)N(Cc1ccccc1)Cc1ccccc1)c1ccccc1NCCO | -4.63% |
| CSc1nc2c(c(=O)[nH]1)C(c1ccc(C(F)(F)F)cc1)CC(=O)N2 (stereo not drawn) | 6.77% |
| CNc1oc(-c2cccs2)nc1S(=O)(=O)c1ccccc1 | -10% |
| COc1ccc(C(OCC(O)CN(C)C2CCCCC2)c2ccc(OC)cc2)cc1 (stereo not drawn) | -25.4% |
| O=C(N/N=C/c1ccc(Br)s1)c1ccccc1[N+](=O)[O-] | -8.63% |
| O=C(N/N=C/c1ccc([N+](=O)[O-])s1)c1ccccc1 | 6.9% |
| O=C(N/N=C/c1ccc(-c2ccc([N+](=O)[O-])cc2)o1)C(O)c1ccccc1 (stereo not drawn) | -3.63% |
| O=C(N/N=C/c1ccc(Cl)s1)C(O)c1ccccc1 (stereo not drawn) | -6.88% |
| Cc1cc(C(=O)N/N=C/c2ccc([N+](=O)[O-])s2)c2ccccc2n1 | 4.3% |
| Cc1ccc(/C=N/NC(=O)C(O)c2ccccc2)o1 (stereo not drawn) | 1.91% |
| Cc1ccc(NC(C)C(=O)N/N=C/c2ccc([N+](=O)[O-])s2)cc1 (stereo not drawn) | -1.13% |
| O=C(N/N=C/c1ccc([N+](=O)[O-])s1)c1cccc(Br)c1 | -0.18% |
| O=C(c1cc2ccccc2cc1O)N1CCN(c2ccc([N+](=O)[O-])cc2)CC1 | 6.8% |
| O=C(NCCCSc1ccccc1)c1ccc(=O)[nH]c1 | -9.17% |
| C=CCc1cc(Cl)ccc1OCCN1CC(C)OC(C)C1 (stereo not drawn) | -16% |
| Cn1c(-c2cccc([N+](=O)[O-])c2)cnc1NCc1ccc(C#N)cc1 | -3.32% |
| CC1(C)Cc2c(sc3c2c(N)nc(=S)n3Cc2ccccc2)CO1 | -10.9% |
| O=C(NCCC1=CCCCC1)c1cc(S(=O)(=O)N2CCOCC2)ccc1Cl | -3.59% |
| Cc1ccc(S(=O)(=O)Nc2cc(C(=O)N3CCC4(CC3)OCCO4)ccc2N2CCCCC2)cc1 | 3.06% |

| SMILES | inhibition |
| --- | --- |
| Cc1nc(SCC(=O)Nc2cc(Cl)ccc2[N+](=O)[O-])nc(C)c1C | 1.39% |
| O=C(CSc1nc2ccccc2[nH]1)N1CCN(C(=O)c2ccco2)CC1 | -8.53% |
| CCCCOc1ccc(CSC2=NCCN2)cc1[N+](=O)[O-] | 7.52% |
| CCOc1ccc(CSC(=N)N)cc1[N+](=O)[O-] | -0.03% |
| CCCCOc1ccc(CSCCN)cc1Cl | 12% |
| CCOc1ccc(CSC(=N)N)cc1Cl | 20.5% |
| CCCOc1ccc(CCCN=C(N)N)cc1Cl | 22.8% |
| CCCOc1ccc(CSC2=NCCN2)cc1[N+](=O)[O-] | 23.3% |
| CCOc1ccc(CN=C(N)N=C(N)N)cc1Cl | 20% |
| COc1ccc(CSC(=N)N)cc1[N+](=O)[O-] | -11.2% |
| Cc1cc(C(=O)Cn2nc(C(=O)O)c3ccccc3c2=O)c(C)n1-c1ccc(OC(F)F)cc1 | -17.2% |
| CCOC(=O)c1ccc(NC(=O)N2CCOCC2)cc1 | 9.07% |
| O=C(CCN1C(=O)C2CC=C(Cl)CC2C1=O)N1CCCCC1 (stereo not drawn) | 4.62% |
| O=C1c2ccccc2-c2nc3ccccc3n21 | -6.73% and -7.55% |
| CCCOc1ccc(Br)cc1CSC(=N)N | 20.4% |
| CCOc1ccc(Br)cc1CSC(=N)N | -6.33% |
| O=C(CN1C(=O)NC2(CCCC2)C1=O)Nc1ccc(S(=O)(=O)N2CCOCC2)cc1 | -0.54% |
| OCCNc1nc(Nc2ccccc2)nc(Nc2ccccc2)n1 | -3.62% |
| Cc1ccc(Nc2nc(N)c([N+](=O)[O-])c(NCCO)n2)cc1C | 13.6% |
| OCCNc1nc(NCc2ccccc2)c2ccccc2n1 | -4.21% |
| OCCNc1nc(Nc2ccccc2Cl)nc(N2CCCC2)n1 | -6.06% |
| Cc1cc(NCCO)c2ccccc2n1 | -12.1% |
| OCCNc1nc(Nc2ccc(O)cc2)nc2ccccc12 | 1.07% |
| OCCNc1nc(-c2ccccc2)nc2ccccc12 | 16% |
| O=C(NCCO)c1nc(NCCO)c2ccccc2n1 | -2.84% |

| SMILES | inhibition |
| --- | --- |
| O=C(CSc1ccc2c(c1)OCCO2)NCc1ccccc1 | 6.58% |
| CC(Sc1nnc(Nc2ccccc2)s1)C(=O)NC1CCCc2ccccc21 (stereo not drawn) | 9.25% |
| O=C(COc1ccc(Br)cc1)N(CCO)CCO | -3.36% |
| O=P(O)(Oc1ccccc1)OC(c1ccccc1)C(F)(F)C(F)(F)F (stereo not drawn) | 5.37% |
| O=C(NCCNS(=O)(=O)c1ccc(Cl)cc1)c1cc(OCC(F)(F)F)ccc1OCC(F)(F)F | 0.75% |
| c1coc(-c2cc(C3CCNCC3)[nH]n2)c1 | 10.6% |
| CC(Oc1ccccc1)C(=O)N=C1SC2CS(=O)(=O)CC2N1Cc1ccc(F)cc1 (stereo not drawn) | 2.75% |
| COc1cc(C(=O)OCC(=O)NCc2ccc(F)cc2)cc(NC(=O)c2cccs2)c1OC | 12.9% |
| COCCN(Cc1cc2cc3c(cc2nc1Cl)OCO3)C(=O)c1ccc(C)cc1 | -6.89% |
| CCc1ccc(CN2C(=O)c3ccccc3C2C(=O)NCc2cccnc2)cc1 (stereo not drawn) | -8.38% |
| COc1ccc(OC)c(Nc2nc(NCCO)c3ccccc3n2)c1 | -0.87% |
| OCCNc1nc(Nc2cccc(O)c2)nc2ccccc12 | -3.51% |
| CN1N=C(C(=O)Nc2ccc3c(c2)CCC3)CCC1=O | -2.98% |
| COc1cccc(COc2ncnc3sccc23)c1 | 3.57% |
| O=C(O)c1oc2ccccc2c1CN1CCN(c2ccccc2)CC1 | -0.62% |
| COc1ccc(OCC(=O)Nn2c(-c3cccc(OC)c3)nc3ccccc3c2=O)cc1 | -2.54% |
| COCCCn1c(SCC(=O)NC2CCCC2)nnc1-c1cccs1 | 7.9% |
| Nc1ccccc1C(=O)NNC(=O)C(=O)/C=C(\O)c1ccccc1 | 3.15% |
| COc1ccc(/C(O)=C/C(=O)C(=O)NNC(=O)c2ccccc2)cc1 | 12.4% |
| COc1ccc(-c2nnc(OC)c3ccccc23)cc1 | -2.2% |
| O=C(O)C1=C[C@H](c2csc3ccccc23)C[C@H](OCc2ccc(CO)cc2)O1 | 17.9% |
| NS(=O)(=O)c1ccc(CCNC(=O)C2CCCO2)cc1 (stereo not drawn) | -6.93% |
| CC(C)N1C(=O)/C(=C\c2nc3ccccc3c(=O)n2-c2ccccc2)c2ccccc21 | -1.3% |
| COc1cc(C(C[N+](=O)[O-])c2c(N)n(C)c(=O)n(C)c2=O)ccc1O (stereo not drawn) | -9.41% |
| Cn1c(N)c(C(C[N+](=O)[O-])c2ccccc2Cl)c(=O)n(C)c1=O (stereo not drawn) | 16% |

| SMILES | inhibition |
| --- | --- |
| Cc1c(CCC(=O)NCCCn2ccnc2)c(=O)oc2c(C)c3oc4c(c3cc12)CCCC4 | 2.2% |
| Cc1ccccc1S(=O)(=O)Cc1ccc(C(=O)O)o1 | -5.44% |
| Cc1cc(C)cc(Nc2cc(=O)n(C3CCCCC3)c(=O)[nH]2)c1 | 3.88% |
| Cn1c(NC2CCCCC2)cc(=O)n(C)c1=O | -41.1% |
| O=C(O)c1ccccc1NCc1cccs1 | -6.17% |
| O=C(NNc1c2ccccc2nc2ccccc12)c1ccccc1Cl | 5.14% |
| Cc1cc(C(=O)Cn2nc(C(=O)O)c3ccccc3c2=O)c(C)n1CC(F)(F)F | -16% |
| O=C(NNC(=O)C1CC=CCC1)c1cccc(Br)c1 (stereo not drawn) | 5.92% |
| CCOc1cc(CN2CCc3c([nH]c4ccccc34)C2)ccc1OC | -1.33% |
| CCCCCCNC(=O)C(=O)NCCc1ccc(Cl)cc1 | -2.68% |
| CCCCCc1ccc(CC(=O)O)cc1 | 7.27% |
| Cc1[nH]c2ccccc2c1C(=O)CN1C(=O)C(=O)N(Cc2ccco2)C1=O | -2.82% |
| CN(Cc1ccccc1)CC(O)COc1ccc(CNCc2cc3ccccc3s2)cc1 (stereo not drawn) | 5.91% |
| CN(Cc1ccccc1)CC(O)COc1ccc(CNCc2cccnc2)cc1 (stereo not drawn) | 6.07% |
| COc1ccc(OC(C)C(=O)NCc2cccnc2)cc1 (stereo not drawn) | -6.99% |
| O=C(Nc1cccc(Cl)c1)c1ccccc1 | -1.86% |
| O=C(Nc1ccc(Cl)c(Cl)c1)c1ccccc1 | -28.6% |
| COc1cc(C)ccc1N(CCCN1C(=O)c2cccc3cccc(c23)C1=O)C(=O)c1cccs1 | -7.11% |
| O=C1c2ccccc2NC(c2ccccc2O)N1c1ccc(F)cc1 (stereo not drawn) | -11.4% |
| CC1(C)Cc2c(cnn2-c2cccc(F)c2)C(NC(=O)c2ccc(=O)[nH]n2)C1 (stereo not drawn) | 2.67% |
| O=C(CCN1C(=O)c2ccccc2C1=O)Nn1cnnc1 | -10.1% |
| CC(=O)c1ccc(NC(=O)C2CCCN2S(=O)(=O)c2ccc(F)cc2)cc1 (stereo not drawn) | 0.38% |
| O=S1(=O)CCOC[C@H](c2ccccc2)N1Cc1cccc(Cl)c1 | 9.33% |
